Rows were chosen to be rich in hits. Some 2.9% of all compounds tested hit in one or more screens of this group.
A549 tox – counter-screen for Nrf2 inhibitors: cytotoxicity in A549 cells; actives 0.16% (n = 390,000); A549 ARE-Fluc cells, CellTiter-Fluor viability, 18-24 h; Potency, µM (series often up to 46 µM), without a hit: top-dose activity change, negative = cytotoxicity, usual class: inhibitors; also: % is scaled to controls: 0 for no effect and ±100 for the full control effect
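A549 ARE-Fluc cells in 5% FBS OPTI-MEM, 5000 cells/well, rested 2 h then exposed to compounds in concentration-response for 18-24 h at 37 °C. Viability by CellTiter-Fluor fluorescence (Ex 405/Em 525) after 30 min; luciferase luminescence (BugLite, 15 min, RT) read afterwards.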
ATXN viability – reduces viability in counter-screen for ATXN expression inhibitors | S2 cells (HEK-293 line with an ATXN2-luciferase reporter) viability, CellTiter-Fluor protease fluorescence, 24 h | actives 0.49% (n = 400,000) | Potency, µM (highest dose often 56.7 µM), hits mostly cytotoxic | AID 651635; also: nearly all actives have a fitted effect of over 40% in size
Nrf2 activator – activators of Nrf2 (ARE) signaling; AREc32 ARE-luciferase reporter (MCF7-derived line), luminescence, 24 h; Potency, µM (titrated, usually from 46.1 µM), without a hit: top-dose activation, usual class: activators; actives 0.31% (n = 410,000); AID 624171; also: % of control where 0% means no effect; nearly all actives have a fitted effect of over 65% in size
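Quantitative high-throughput format: AREc32 reporter cells, 1000 per well, received compound by pin transfer and were incubated 24 hr at 37 deg C, 5% CO2, before Steady-Glo luminescence detection.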
Nrf2 block – inhibitors of Nrf2 signaling. A549 ARE-Fluc reporter, luciferase luminescence, 18-24 h. Potency, µM (series often up to 46 µM), inactives show at the highest dose activity change, negative = inhibition, hits mostly inhibitors. actives 2.1% (n = 360,000); also: % is scaled to controls: 0 for no effect and ±100 for the full control effect; nearly all actives have a fitted effect of over 60% in size
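Reporter: ARE-Fluc in A549. Exposure: 18-24 h, 37 °C, 5% CO2, 5% FBS OPTI-MEM. Readouts: fluorescent cytotoxicity (CellTiter-Fluor), then luminescent Nrf2 signal after BugLite.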
ATXN2 expr inh – inhibitors of ATXN2 expression; HEK-293 ATXN2-luciferase reporter, luminescence, 24 h; AID 1745845; Potency, µM (doses to about 57 µM), without a hit: at the highest dose activity change, negative = inhibition, hits mostly inhibitors; actives 0.72% (n = 360,000); also: % is scaled to controls: 0 for no effect and ±100 for the full control effect; nearly all actives have a fitted effect of over 55% in size
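qHTS (up to 57 uM final) was run with 24 h compound exposure of reporter cells at 37 °C. Each well was multiplexed: SteadyGlo luminescence measured ATXN2-luciferase expression after a fluorogenic Gly-Phe-AFC viability readout (25 uM final).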
An asterisk follows results filed as active; [ ] = another dose, or the depositor's remark. Calls follow the shape of the dose curve; as a rule, active = well fitted curve in the direction sought with a large enough effect; inconclusive = small, poorly fitted or top-dose-only effect, or another doubt; inactive = no such curve, though single readings can be large; an effect the other way counts as inactive or inconclusive. Potency is read from the fitted curve at half-maximal effect.

Results for CCOc1ccc(NC(=NCc2ccc3c(c2)OCO3)SC2CC(=O)N(c3ccc(OCC)cc3)C2=O)cc1 (configuration not stated) ?
A549 tox: -27%; ATXN viability: inactive; Nrf2 activator: 0%; Nrf2 block: 15µM*; ATXN2 expr inh: -28%

How did Cc1cc(Nc2ccc(Cl)cc2)nc(NCc2ccccc2)n1 do in these assays?
A549 tox: inconclusive; ATXN viability: inconclusive; Nrf2 activator: 2%[9.22 µM]; Nrf2 block: 16µM*; ATXN2 expr inh: inconclusive

How did Cc1cc(C(=O)COc2ccccc2C(N)=O)c(C)n1CC1CCCO1 (configuration not stated) do in these assays?
A549 tox: -14%; ATXN viability: inactive; Nrf2 activator: 1%; Nrf2 block: 4.6µM*; ATXN2 expr inh: -4%

How did CNc1nc(-c2ccccn2)nnc1-c1ccccc1 do in these assays?
A549 tox: inconclusive; ATXN viability: inconclusive; Nrf2 activator: 3%; Nrf2 block: 11µM*; ATXN2 expr inh: inconclusive

How did COc1cc(=O)n2c(c1C(=O)N(C)Cc1nonc1C)CCN(Cc1cc(F)ccc1F)CC2 do in these assays?
ATXN viability: inactive

What do the screens show for `COc1ccc(C2c3c(n(CCc4ccccc4)cnc3=N)Oc3ccc4ccccc4c32)cc1OC` (configuration not stated)?
A549 tox: 0%; Nrf2 block: 2%

What do the screens show for `CCNC(=S)N(CCc1ccccc1C)Cc1cc2cc(OC)c(OC)cc2[nH]c1=O`?
A549 tox: 3%; ATXN viability: inactive; Nrf2 activator: -1%; Nrf2 block: -4%; ATXN2 expr inh: -17%

What do the screens show for `CCOC(=O)CSc1nc2c(sc3ccccc32)c(=O)n1Cc1ccc(OC)cc1`?
A549 tox: 3%; ATXN viability: inactive; Nrf2 activator: 1%; ATXN2 expr inh: 9%

What do the screens show for `CCCCN(C)C(=O)c1ccc(Nc2nc(C(N)Cc3ccccc3)cs2)nc1` (configuration not stated)?
ATXN viability: inconclusive; Nrf2 activator: 1%; ATXN2 expr inh: inconclusive

How did COc1ccc(/C=C/C(=O)Nc2c(C)nn(C)c2C)cc1COc1ccc(Cl)cc1Br do in these assays?
A549 tox: -20%; ATXN viability: inconclusive; Nrf2 activator: -1%; Nrf2 block: inconclusive; ATXN2 expr inh: -8%

Results for O=C(CSc1ccc(F)cc1)N1CCC(c2nc3ccccc3s2)CC1 ?
A549 tox: -10%; ATXN viability: inactive; Nrf2 activator: 4%; Nrf2 block: 18µM*; ATXN2 expr inh: -26%

Results for CCOC(=O)N1CCC(N2C(=O)c3ccccc3C2Nc2cc(OC)c(OC)c(OC)c2)CC1 (configuration not stated) ?
A549 tox: 5%; ATXN viability: inactive; Nrf2 activator: 0%; Nrf2 block: inconclusive; ATXN2 expr inh: 3%

How did COc1ccccc1C1CN(Cc2c(C)nc3sccn23)Cc2ccccc2O1 (configuration not stated) do in these assays?
ATXN viability: inactive

Results for COc1ccc(Cn2c(C(=O)O)c(CNCc3cccs3)c3ccc(C)cc32)cc1 ?
A549 tox: inconclusive; ATXN viability: 5µM*; Nrf2 activator: 6%; Nrf2 block: -22%; ATXN2 expr inh: inconclusive

How did C=C1C(=O)[C@@]23[C@H](O)C[C@@H]4C(C)(C)CC[C@H](O)[C@]4(C)[C@@H]2C[C@H](O)[C@@H]1[C@H]3O do in these assays?
A549 tox: inconclusive; ATXN viability: 18µM*; Nrf2 activator: -2%; Nrf2 block: 15µM*; ATXN2 expr inh: -3%

Results for O=C1C=CC(n2cc(F)c(=O)[nH]c2=O)O1 (configuration not stated) ?
ATXN viability: inconclusive; Nrf2 activator: 25µM*

How did O=C(Nc1cccnc1)c1ccc(COc2ccccc2Br)o1 do in these assays?
A549 tox: -13%; ATXN viability: inconclusive; Nrf2 activator: 0%; Nrf2 block: 6.5µM*; ATXN2 expr inh: -21%

Results for Cc1ccccc1NC(=O)C(=Cc1ccc(C(=O)O)cc1)C(=O)Nc1ccccc1C ?
A549 tox: inconclusive; ATXN viability: inconclusive; Nrf2 activator: inconclusive; Nrf2 block: inconclusive; ATXN2 expr inh: 11µM*

How did CCN(CC)S(=O)(=O)c1cccc(C(=O)N/N=C/c2ccc(O)c(O)c2O)c1 do in these assays?
A549 tox: -2%; ATXN viability: inactive; Nrf2 activator: 0%; Nrf2 block: -28%; ATXN2 expr inh: -25%

What do the screens show for `O=C(COc1ccccc1Cl)Nc1ccc(N2CCCC2)cc1`?
A549 tox: 2%; ATXN viability: inactive; Nrf2 activator: 5%; Nrf2 block: -21%; ATXN2 expr inh: 0%

What do the screens show for `Cc1cc(OCCCN2CCC(C(O)(c3ccccc3)c3ccccc3)CC2)ccc1Br`?
ATXN viability: 22µM*; Nrf2 activator: -3%; ATXN2 expr inh: 32µM*

Results for O=C(c1cc(COc2cccc(C(F)(F)F)c2)on1)N1CCC(c2ccccc2)CC1 ?
A549 tox: -19%; ATXN viability: inactive; Nrf2 activator: 0%; Nrf2 block: 13µM*; ATXN2 expr inh: -4%

What do the screens show for `CCOC(=O)c1cnc2ccc(OC)cc2c1NCc1ccccc1`?
A549 tox: -8%; ATXN viability: inactive; Nrf2 activator: 5%; Nrf2 block: -13%; ATXN2 expr inh: -8%

What do the screens show for `O=C(CSc1n[nH]c(-c2ccc(S(=O)(=O)NC3CCCCC3)cc2)n1)N1CCCC1`?
A549 tox: -13%; ATXN viability: inactive; Nrf2 activator: 0%; Nrf2 block: 16µM*; ATXN2 expr inh: -17%

What do the screens show for `CCn1cc([N+](=O)[O-])c(C(=O)Nc2nc(-c3ccc(C)c(C)c3)c(C)s2)n1`?
A549 tox: -13%[1.84 µM]; ATXN viability: inactive; Nrf2 activator: inconclusive; Nrf2 block: 16µM*; ATXN2 expr inh: -4%

What do the screens show for `Cc1c(C(=O)NCC2(N3CCOCC3)CCCC2)cnn1-c1nccc(-c2ccccc2F)n1`?
ATXN viability: inactive

How did O=C(N/N=C/c1cc(Cl)ccc1O)c1cccnc1 do in these assays?
A549 tox: 7%; ATXN viability: inactive; Nrf2 activator: 0%; Nrf2 block: -1%; ATXN2 expr inh: inconclusive

How did Cc1c(C(=O)Nc2ccc(C(C)C)cc2)sc2nc3n(c(=O)c12)CCC3 do in these assays?
A549 tox: 11%; Nrf2 activator: 0%; Nrf2 block: -13%

Results for COC(=O)c1ccccc1NC1=C/C(=N\S(=O)(=O)c2ccc(C(=O)O)cc2)c2ccccc2C1=O ?
A549 tox: -20%; ATXN viability: 18µM*; Nrf2 activator: -1%; Nrf2 block: 7%; ATXN2 expr inh: inconclusive

What do the screens show for `CC(=O)Nc1ccc(CNc2ncnc3ccc(-c4c(C)noc4C)cc23)cc1`?
A549 tox: 3%; ATXN viability: inactive; Nrf2 activator: inconclusive; Nrf2 block: inconclusive; ATXN2 expr inh: 69%

Assay outcomes (PubChem BioAssay)
